PubChem BioAssay AID504652 (National Center for Advancing Translational Sciences (NCATS), 2011)
Screen size: about 360,000 compounds; about 11,000 (3.1%) were called active. No stated cut-off is given here; in the data, active means activity change below about -30%; inactive means the rest. This excerpt belongs to a sample that is enriched for actives.
On the % scale 0 is the no-effect control and ±100 the full control effect.

What follows are compounds tested against D(1A) dopamine receptor (Homo sapiens) (UniProt P21728) (assay: Antagonist of Human D 1 Dopamine Receptor: qHTS). Conditions: HEK293 TREx D1 cells, calcium flux, dopamine EC80; at 10 µM; stronger effect = lower value.
D(1A) dopamine receptor (Homo sapiens), sequence (P21728 whole entry, looked up): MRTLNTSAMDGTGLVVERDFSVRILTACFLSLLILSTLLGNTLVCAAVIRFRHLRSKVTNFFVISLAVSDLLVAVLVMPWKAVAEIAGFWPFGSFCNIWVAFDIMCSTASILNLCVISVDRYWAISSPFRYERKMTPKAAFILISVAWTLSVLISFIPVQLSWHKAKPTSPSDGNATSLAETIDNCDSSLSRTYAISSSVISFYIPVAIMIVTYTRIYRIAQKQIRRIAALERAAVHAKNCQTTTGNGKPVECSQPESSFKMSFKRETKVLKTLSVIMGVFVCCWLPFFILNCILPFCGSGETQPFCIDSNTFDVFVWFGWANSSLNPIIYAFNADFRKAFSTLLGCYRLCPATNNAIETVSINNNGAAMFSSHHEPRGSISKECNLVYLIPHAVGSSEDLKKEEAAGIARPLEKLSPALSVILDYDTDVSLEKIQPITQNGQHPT
Summary of the method: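 Tetracycline-induced HEK293 Trex D1 cells, force-coupled to calcium, dye-loaded; compounds added and read 180 s, then EC80 dopamine added and calcium flux tracked kinetically another 180 s.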
With `Fc1ccc(CNc2nc3ccccc3n3nnnc23)cc1` the activity change, negative = inhibition was -50.2% (active). In the case of `CCOc1ccc(NC(=O)c2c(NC(=O)Cc3ccccc3)sc3c2CCC(C)C3)cc1` (configuration not stated), the activity change, negative = inhibition is reported as 11.2% (inactive). With `O=C(CC(c1cccs1)N1Cc2ccccc2C1=O)Nc1ccc(F)c(F)c1` (configuration not stated) the activity change, negative = inhibition was -0.399% (inactive). With `Cc1cccc2c1-c1sc(C(=O)NCCCN3CCc4ccccc4C3)cc1CO2` the activity change, negative = inhibition was -31.8% (active). In the case of `COc1ccc(C)cc1NC(=O)COCc1cc(-c2cccs2)on1`, the activity change, negative = inhibition is reported as 15% (inactive). `COc1cccc(N2CCN(S(=O)(=O)c3cc(Br)cc4c3N(C(=O)C3CC3)CC4)CC2)c1` was tested, and the activity change, negative = inhibition was -4.38% (inactive). In the case of `CC(Nc1nc(C(F)(F)F)nc2ccccc12)c1cccs1` (configuration not stated), the activity change, negative = inhibition is reported as -20.1% (inactive). With `C#CCOCCOCCOCCNc1nc(N2CCN(C(=O)[C@H](CCC(=O)O)n3cc(C(N)CO)nn3)CC2)nc(N2CCN(C(=O)[C@H](Cc3ccc(O)cc3)n3cc(C(N)[C@H](C)CC)nn3)CC2)n1` (some centres not stated) the activity change, negative = inhibition was -34.5% (active). For `OCC1(CCc2ccccc2)CCN(Cc2ccc3nsnc3c2)CC1`, the activity change, negative = inhibition was -86% (active). In the case of `Cc1cc(C)cc(OCC(=O)Nc2nc(-c3ccc(F)cc3)ns2)c1`, the activity change, negative = inhibition is reported as -4.25% (inactive). `Cc1nn(C)c(Oc2ccccc2)c1CCNS(=O)(=O)c1ccc(F)cc1` was tested, and the activity change, negative = inhibition was -5.72% (inactive). For `Cc1cc(OCC(=O)NC2CCN(C)CC2)ccc1[N+](=O)[O-]`, the activity change, negative = inhibition was -13% (inactive). `Cc1ccc(C)n1-c1nnc(N2CCC(C(=O)NCc3ccc(F)cc3)CC2)s1` was tested, and the activity change, negative = inhibition was 0.798% (inactive). In the case of `Cc1ccc(CN2CCC(n3nccc3NC(=O)CCCc3ccccc3)CC2)o1`, the activity change, negative = inhibition is reported as 3.11% (inactive). With `O=C1CCCN1C(=O)COc1ccc([N+](=O)[O-])cc1` the activity change, negative = inhibition was -83.3% (active). `O=C(c1ccc(Br)cc1)N(Cc1cccs1)c1ccc(F)cc1` was tested, and the activity change, negative = inhibition was -5.47% (inactive). For `CCOC(=O)c1cccc(NC(=O)c2cc(S(=O)(=O)N3CCCC(C)C3)cn2C)c1` (configuration not stated), the activity change, negative = inhibition was -6.74% (inactive). For `CCC1(C)Cc2c(sc3[nH]c(=S)n(Cc4ccccc4)c(=O)c23)CO1` (configuration not stated), the activity change, negative = inhibition was -1.45% (inactive). In the case of `Cc1ccc(OCC(=O)OC(C)CN(C)Cc2ccccc2)cc1` (configuration not stated), the activity change, negative = inhibition is reported as -3.69% (inactive). In the case of `CCC(C(=O)Nc1ccc(C(C)C)cc1)c1ccccc1` (configuration not stated), the activity change, negative = inhibition is reported as -50.8% (active). In the case of `O=C(CN1CCN(Cc2ccc(Cl)cc2)C1=O)NCc1ccc(F)cc1`, the activity change, negative = inhibition is reported as 6.15% (inactive). In the case of `CC(NC(=O)c1cc(Sc2ccc(F)cc2F)nc2ccccc12)c1ccccc1` (configuration not stated), the activity change, negative = inhibition is reported as -44.9% (active). `COC(=O)c1cnc(N2CCN(c3ccccc3OC)CC2)c2ccccc12` was tested, and the activity change, negative = inhibition was -2.99% (inactive). In the case of `CCc1ccccc1NC(=O)Cc1ccc(NC(=O)N2CCCCc3ccccc32)cc1`, the activity change, negative = inhibition is reported as -2.99% (inactive). In the case of `Cn1nc(C(F)(F)F)c2cc(C(=O)N3CCOCC3)sc21`, the activity change, negative = inhibition is reported as 6.73% (inactive). `O=C(c1ccc2c(c1)N(Cc1ccccc1)C(=O)c1ccccc1S2(=O)=O)N1CCC(Cc2ccccc2)CC1` was tested, and the activity change, negative = inhibition was -25.2% (inactive). `COc1cccc(-n2c(=O)c3c(C)c(C(=O)N(C)C)sc3n(Cc3cccc(C)c3)c2=O)c1` was tested, and the activity change, negative = inhibition was 4.64% (inactive). `Cc1ccc2nc(COc3cccc(NC(=O)c4ccccc4Cl)c3)cc(=O)n2c1` was tested, and the activity change, negative = inhibition was -6.97% (inactive). `Cc1ccc(Cn2c(CNC(=O)Cc3cccc(C)c3)nc3cccnc32)cc1` was tested, and the activity change, negative = inhibition was -3.78% (inactive). In the case of `Cc1ccc(C(=O)CC2(O)C(=O)N(CCc3ccccc3)c3ccc(Br)cc32)cc1` (configuration not stated), the activity change, negative = inhibition is reported as 12.6% (inactive). In the case of `CCc1cc2c(-c3ccccc3)cc(=O)oc2c2c1OCN(Cc1ccc(C)cc1)C2`, the activity change, negative = inhibition is reported as -3.71% (inactive). For `O=C(CSc1nnc(C2CC2)n1Cc1ccccc1)Nc1cccnc1Cl`, the activity change, negative = inhibition was 8.52% (inactive). In the case of `O=c1cc(CCl)nc2scc(-c3ccccc3)n12`, the activity change, negative = inhibition is reported as -12.4% (inactive). For `COc1cccc(CNS(=O)(=O)c2ccc3c(c2)N(C(C)=O)CCS3)c1`, the activity change, negative = inhibition was 3.44% (inactive). With `COCCN(Cc1ccccc1)C(=O)Cc1ccc(S(=O)(=O)N2CCOCC2)s1` the activity change, negative = inhibition was -46% (active). With `CCc1nnc(NC(=O)c2ccc(S(=O)(=O)NC3CCCCC3)cc2)s1` the activity change, negative = inhibition was 1.91% (inactive). For `CCOC(=O)c1ccc(NC(=O)C2CC(=O)N(c3ccc4c(c3)OCCO4)C2)cc1` (configuration not stated), the activity change, negative = inhibition was 6.91% (inactive). `Cc1ccccc1NC(=O)Cn1c(=O)n(Cc2ccco2)c(=O)c2ccc(C(=O)NC3CCCC3)cc21` was tested, and the activity change, negative = inhibition was -18.2% (inactive). `Cc1ccc(S(=O)(=O)NCCC(=O)OCC(=O)N(C)c2ccccc2)cc1` was tested, and the activity change, negative = inhibition was -1.79% (inactive). `CC1CCCN(c2nc3c(S(=O)(=O)c4ccc(C(C)C)cc4)nnn3c3ccsc23)C1` (configuration not stated) was tested, and the activity change, negative = inhibition was -10.6% (inactive). With `CC1CCN(c2nc3ccc(C(=O)N4CCN(c5ccccc5)CC4)cc3s2)CC1` the activity change, negative = inhibition was 4.36% (inactive). With `O=C(COC(=O)c1ccco1)NCc1ccc(Cl)cc1` the activity change, negative = inhibition was -43.8% (active). In the case of `CN1C(=O)c2[nH]nc(-c3ccc(F)cc3)c2C1c1ccccn1` (configuration not stated), the activity change, negative = inhibition is reported as -12.2% (inactive). With `O=C(Nc1ccc(C(=O)OCc2cc(=O)n3nc(C4CC4)sc3n2)cc1)c1ccc(F)cc1` the activity change, negative = inhibition was 4.99% (inactive). For `C/C=C/c1ccc(OCC(=O)OCC(=O)Nc2c(C)nn(-c3ccccc3)c2C)c(OC)c1`, the activity change, negative = inhibition was -92.1% (active). `COc1cc(C(=O)NCCS(=O)(=O)N2CCN(c3ccccc3)CC2)cc(OC)c1OC` was tested, and the activity change, negative = inhibition was -13.9% (inactive). In the case of `COc1cccc(NC(=O)CN2C(=O)c3ccccc3Sc3ncccc32)c1`, the activity change, negative = inhibition is reported as 5.53% (inactive). For `CCn1c2ccccc2c2cc(CN3CCN(Cc4cccc(Cl)c4)CC3)ccc21`, the activity change, negative = inhibition was -24.4% (inactive). With `O=C(Nc1nnc(S(=O)(=O)N2CCCc3ccccc32)s1)c1cccc(F)c1` the activity change, negative = inhibition was -7.22% (inactive). With `COc1ccc(NC(=O)c2ccc3nc(CCc4ccccc4)oc3c2)c(OC)c1` the activity change, negative = inhibition was 0.958% (inactive). In the case of `CCOc1ccccc1NC(=O)CSc1ncc(S(=O)(=O)c2ccc(C(C)(C)C)cc2)c(=O)[nH]1`, the activity change, negative = inhibition is reported as 10.4% (inactive). `COc1cc(/C=N/O)ccc1OCc1ccc([N+](=O)[O-])cc1` was tested, and the activity change, negative = inhibition was -35.1% (active). With `COc1ccc2c(c1)c(=O)c(S(=O)(=O)c1ccc(F)cc1)cn2CC(=O)Nc1ccc(C)cc1C` the activity change, negative = inhibition was -20% (inactive). In the case of `O=C(CCN1CCN(c2ccccc2)CC1)NNC(=S)Nc1ccccc1`, the activity change, negative = inhibition is reported as -7.38% (inactive). In the case of `CCC(C(=O)Nc1cccc(Cl)c1C)n1nc(-c2ccc(C)cc2)ccc1=O` (configuration not stated), the activity change, negative = inhibition is reported as 6.67% (inactive). In the case of `O=C(CCc1nc(CN2CCN(S(=O)(=O)c3ccc(F)cc3)CC2)no1)N1CCCCC1`, the activity change, negative = inhibition is reported as 11.3% (inactive). For `CCOC(=O)c1ccc(NC(=O)CCS(=O)(=O)c2ccc3c(c2)oc(=O)n3C)cc1`, the activity change, negative = inhibition was -34.1% (active).
